In PubChem BioAssay (NCATS):

Experiments:
[1] = qHTS profiling for inhibitors of Plasmodium falciparum (3D7) proliferation (AID 743322);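 note: infected erythrocytes exposed to compound for 72 h before lysis; 100% = DMSO vehicle wells and 0% = 0.29 µM artemisinin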; conditions: P. falciparum 3D7 proliferation; at 28.7 µM (top of the series)
Summary of the method: (§1)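 Parasite DNA was quantified by SYBR Green I fluorescence (ex 485, em 535 nm) after overnight lysis in saponin/Triton buffer at room temperature. Cultures at 0.3% parasitemia and 2.5% hematocrit were first exposed to compound for 72 h at 37 C; signals were normalised to artemisinin (0.29 uM) and vehicle wells.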

[2] = qHTS profiling for inhibitors of Plasmodium falciparum (DD2) proliferation (AID 743323); conditions: lower = more inhibition; at 28.7 µM (top of the series)
Summary of the method: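 P. falciparum Dd2-infected erythrocytes (0.3% parasitemia, 2.5% hematocrit) exposed 72 h at 37 C, 5% CO2. Lysis with SYBR Green, overnight at room temperature, fluorescence 485/535 nm; normalized to 0.29 uM artemisinin and DMSO.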

[3] = qHTS profiling for inhibitors of Plasmodium falciparum (HB3) proliferation (AID 743324); conditions: Plasmodium falciparum HB3 blood-stage proliferation; at 28.7 µM (top of the series);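 note: 100% = DMSO vehicle wells and 0% = artemisinin-treated control wells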
Summary of the method: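 SYBR Green fluorescence (485 ex/535 em) of lysed cultures, incubated overnight at room temperature in the dark, quantifies parasite DNA. Infected erythrocytes at 0.3% parasitemia and 2.5% hematocrit were exposed 72 h; values normalized to DMSO and 0.29 uM artemisinin controls.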

[4] = qHTS profiling of the MIPE4 collection as inhibitors of Plasmodium falciparum (3D7) proliferation (AID 743344);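 note: scaled between DMSO vehicle wells and 0.29 µM artemisinin as full inhibition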; conditions: P. falciparum 3D7 in erythrocytes, SYBR Green DNA fluorescence, 72 h; at 28.5 µM (top of the series) unless noted
Summary of the method: as §1

[5] = qHTS profiling of the MIPE4 collection as inhibitors of Plasmodium falciparum (DD2) proliferation (AID 743345); conditions: P. falciparum Dd2 in erythrocytes, SYBR Green DNA, 72 h; at 28.5 µM (top of the series) unless noted
Summary of the method: as §1

[6] = qHTS profiling of the MIPE4 collection as inhibitors of Plasmodium falciparum (DD2) proliferation (Rep 2) (AID 743346); conditions: P. falciparum Dd2 in erythrocytes, SYBR Green DNA, 72 h; at 28.5 µM (top of the series) unless noted
Summary of the method: as §1

[7] = qHTS profiling of the MIPE4 collection as inhibitors of Plasmodium falciparum (HB3) proliferation (AID 743347);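 note: plate controls were DMSO vehicle wells for no effect and artemisinin wells for full effect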; conditions: P. falciparum HB3 in erythrocytes, SYBR Green DNA, 72 h; at 28.5 µM (top of the series) unless noted
Summary of the method: as §1

[8] = High-throughput drug toxicity screening in the BPDCN cell line Gen2.2 (AID 1224824); conditions: Gen2.2 BPDCN cells; at 45.8 µM (top of the series) unless noted;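 note: cells exposed to compounds for 48 h before reading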
Summary of the method: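 Gen2.2, 500 cells/well, phenol red-free RPMI/10% FBS/Pen-Strep; 48 h cpd, 37 °C/5% CO2; CTG lum, 15 min RT. Norm: DMSO = 100%, bortezomib 9.2 uM final = 0%.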

[9] = High-throughput drug toxicity screening in the BPDCN cell line Cal-1 (AID 1224825); conditions: Cal-1 BPDCN cell viability, qHTS; at 45.8 µM (top of the series) unless noted
Summary of the method: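 CellTiter-Glo luminescence after 48 h compound exposure; percent activity scaled with DMSO as 100% and bortezomib (9.2 uM final) as 0%. Cal-1 cells seeded at 500/well in RPMI, 10% FBS, no phenol red.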

Compound	remaining parasite growth % (stronger effect = lower value) [1]	activity, percent of control [2]	remaining proliferation (% of control), lower = more inhibition [3]	parasite growth, % of DMSO control [4]	parasite growth remaining, % of DMSO control (lower = more inhibition) [5]	parasite growth, % of control (lower = inhibition) [6]	growth, % of control [7]	cell viability, % of control (lower = more cytotoxic) [8]	viability (% of control) [9]
CN1CCN(c2ccc3nc(-c4c(N)c5c(F)cccc5[nH]c4=O)[nH]c3c2)CC1	-2.13%	-0.739%	-3.26%	3.66%	6.04%	7.17%	2.91%	9.8%	3.34%
Cc1cnc(Nc2ccc(F)cc2Cl)nc1-c1c[nH]c(C(=O)N[C@H](CO)c2cccc(Cl)c2)c1	7.37%	17.2%	6.37%	7.48%	8.92%	12.8%	11.5%	4.9%	1.37%
CC(=O)Nc1sc2c(c1-c1nc3ccccc3s1)CNC2	100%	96.7%	74.7%	20.4%	15.4%	24%	10.8%	8.36%	4.86%
CN(C)CC=CC(=O)Nc1cc2c(Nc3ccc(F)c(Cl)c3)ncnc2cc1O[C@H]1CCOC1	-0.281%	0.518%	0.188%	6.72%	7.96%	9.26%	8.85%	6.25%	5.7%
Cc1ccc(C(=O)Nc2ccc(CN3CCN(C)CC3)c(C(F)(F)F)c2)cc1C#Cc1cnc2cccnn12	-1.18%	0.143%	-1.05%	6.07%	7.34%	13%	8.37%	10.5%	3.63%
Cc1cn2c(-c3cn[nH]c3)cnc2c(Nc2ccc(C(=O)N3CCNCC3)cc2F)n1	19.1%	12.6%	11.9%	5.87%	11.4%	11.4%	3.68%	99.1%	28.2%
COc1cc(OC2CCN(C)CC2)ccc1Nc1ncc2c(n1)n(C1CCCC1)c(=O)n2C	9.94%	3.56%	1.94%	–	9.37%	18.2%	7.29%	6.18%	3.73%
COc1cc2c(Oc3ccc(NC(=O)C4(C(=O)Nc5ccc(F)cc5)CC4)cc3F)ccnc2cc1OCCCN1CCOCC1	-2.01%	-0.633%	-0.88%	–	5.88%	20.2%	8.86%	10.2%	4.49%
CC(C)(C)OC(=O)Nc1ccc(-c2cc(C(=O)NCCCCCCC(=O)NO)no2)cc1	-1.38%	-0.213%	0.579%	–	6.42%	12.7%	3.96%	4.96%	3.94%
CC(C)Nc1cc(C(F)(F)F)cc2nc(NC(=O)c3cccnc3)nn12	–	–	–	78.6%	97.3%	92.3%	93.5%	80.4%	120%
O=c1[nH]nc(Sc2ncc([N+](=O)[O-])s2)n1-c1ccc2c(c1)OCCO2	21%	65.9%	3.82%	–	64.7%	60.1%	62.4%	3.22%	2.62%
CC[C@H](CO)Nc1nc(NCc2ccccc2)c2ncn(C(C)C)c2n1	–	–	19.5%	20%	–	–	–	11.9%	29.5%
CC[C@@H]1C(=O)N(C)c2cnc(Nc3ccc(C(=O)NC4CCC(N5CCN(CC6CC6)CC5)CC4)cc3OC)nc2N1C(C)C (some centres undefined)	-0.343%	1.64%	–	4.79%	5.71%	17.4%	6.88%	2.88%	3.23%
C=CCn1c(=O)c2cnc(Nc3ccc(N4CCN(C)CC4)cc3)nc2n1-c1cccc(C(C)(C)O)n1	11.1%	6.29%	–	13.4%	13.2%	21.2%	16.5%	169%	16.4%
COc1cc(=C2C=c3ccccc3=N2)[nH]c1=Cc1[nH]c(C)cc1C	2.05%	1.12%	1.42%	–	7.38%	15.9%	5.2%	17.7%	3.02%
C[C@]12CC[C@H](O)CC1=CCC1C2CC[C@]2(C)C(n3cnc4ccccc43)=CCC12 (some centres undefined)	–	–	–	6.89%	72.8%	21.9%	9.11%	109%	91.9%
CCCCN1CCC(CNC(=O)c2c3n(c4ccccc24)CCCO3)CC1	–	–	–	25.9%	–	–	–	110%	9.06%
Cc1nc(Nc2n[nH]c3c2CN(C(=O)N[C@H](CN(C)C)c2ccccc2)C3(C)C)c2sccc2n1	–	–	–	4.72%	7.44%	9.85%	6.35%	0.772%	1.64%
CN(C)c1nc(Cc2ccc(NC(=O)c3ccc4ccccc4c3)cc2)nc(Cl)c1CC(=O)O	–	–	–	59.8%	87.6%	42.6%	85.9%	90.6%	113%
CC(C)CC(=O)Nc1n[nH]c2c1CN(C(=O)C1CCN(C)CC1)C2(C)C	9.49%	13.7%	–	–	19.3%	34.2%	5.85%	3.03%	2.15%
CC1(O)CC(c2nc(-c3ccc4ccc(-c5ccccc5)nc4c3)c3c(N)nccn23)C1 (centres undefined)	0.533%	2.21%	–	9.23%	19%	10.7%	5.32%	117%	8.23%
CC(=O)SC[C@@H](C)C(=O)N1CCC[C@H]1C(=O)N[C@@H](Cc1ccccc1)C(=O)O	106%	103%	–	100%	102%	69.5%	111%	132%	123%
